Data published in PubChem BioAssay (Tox21).
Records with an inconclusive call do not appear. The source made the active and inactive calls. The call rests on the fitted dose curve; in most records, active means well fitted inhibition curve with a large enough effect in the signal ratio in the repeat runs (not every such curve was filed as active); inconclusive means weak or mixed curves, or effect the other way; inactive means no such curve, though single readings can be large or run the other way; the % refers to the signal ratio.

biological target: Estrogen receptor beta (Homo sapiens) (UniProt Q92731); assay: qHTS assay to identify small molecule antagonists of the estrogen receptor beta (ER-beta) signaling pathway (AID 1259378); conditions: ER-beta-UAS-bla HEK293T, beta-lactamase FRET ratio, 16 h; series mostly up to 92.4 µM; activity, negative = inhibition: at the top concentration
Sequence (Q92731 whole entry, looked up): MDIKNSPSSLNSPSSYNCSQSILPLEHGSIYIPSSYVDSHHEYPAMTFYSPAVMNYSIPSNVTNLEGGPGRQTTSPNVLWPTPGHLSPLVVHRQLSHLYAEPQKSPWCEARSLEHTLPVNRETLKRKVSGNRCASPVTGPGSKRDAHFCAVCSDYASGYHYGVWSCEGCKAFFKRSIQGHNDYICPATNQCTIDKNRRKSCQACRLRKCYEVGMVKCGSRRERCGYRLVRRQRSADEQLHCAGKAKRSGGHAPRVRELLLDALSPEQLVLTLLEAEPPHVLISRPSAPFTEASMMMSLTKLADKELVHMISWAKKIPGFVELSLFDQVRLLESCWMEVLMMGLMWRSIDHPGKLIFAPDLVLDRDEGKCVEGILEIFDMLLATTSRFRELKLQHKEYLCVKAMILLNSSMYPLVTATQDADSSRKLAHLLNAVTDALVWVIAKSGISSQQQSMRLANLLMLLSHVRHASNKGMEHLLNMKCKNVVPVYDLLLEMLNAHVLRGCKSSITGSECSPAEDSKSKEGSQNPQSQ
From the text: National Center for Advancing Translational Sciences [NCATS]
NIH Chemical Genomics Center [NCGC]
U.S. Environmental Protection Agency [EPA]
National Institutes of Environmental Health Sciences [NIEHS]
National Toxicology Program [NTP]
U.S. Food and Drug Administration [FDA]
Estrogen receptor (ER), a nuclear hormone receptor, plays an important role in development, metabolic homeostasis and reproduction. Two subtypes of ER, ER-alpha and ER-beta, have similar expression patterns with some uniqueness in both types. Endocrine disrupting chemicals (EDCs) and their interactions with steroid hormone receptors like ER causes disruption of normal endocrine function. To identify the compounds that inhibit ER signaling, an ER-beta-UAS-bla GripTite cell line (Life Technologies, Madison, WI, USA) containing a beta-lactamase reporter gene under the control of an UAS response element was used to screen Tox21 10K compound library.
Tox21 Assay Protocol Summary:
ER-beta-UAS-bla HEK293T cells were dispensed at 2,000 cells/4 uL of assay medium containing 2% charcoal stripped FBS per well into black wall/clear-bottom 1536-well plates using a Multidrop Combi (ThermoFisher Scientific, Waltham, MA) dispenser. After the assay plates were incubated at a 37C and 5% CO2 for 6 hr, 23 nL of compounds dissolved in DMSO, positive controls or DMSO only was transferred to the assay plate by a Pintool station (Kalypsys, San Diego, CA), followed by addition of 1 uL (1nM as final concentration) of 17-beta-estradiol (E2) in assay medium using a BioRAPTR FRD (Flying Reagent Dispenser, Aurora Discovery, San Diego, CA). The plates were incubated at 37C and 5% CO2 for 16 hr. Then 1 uL of LiveBLAzerTM B/G FRET substrate was added using a Flying Reagent Dispenser, the plates were incubated at room temperature for 2 hours, and fluorescence intensity was measured by an Envision plate reader (PerkinElmer, Shelton, CT).
On the % scale 0 is the no-effect control and ±100 the full control effect.

| SMILES | activity, negative = inhibition | outcome |
| --- | --- | --- |
| Cc1c(NC(C)C)c(=O)n(-c2ccccc2)n1C | 6.05% [at 42.5 µM] (inactive) | – |
| CCOc1ccc(C(=O)OCCN(CC)CC)cc1 | 2.97% [at 42.5 µM] (inactive) | – |
| COC(=O)CCSCCC(=O)OC | 2.6% (inactive) | – |
| CCOC(=O)[C@H](CCc1ccccc1)N[C@@H](C)C(=O)N1[C@H](C(=O)O)C[C@@H]2CCC[C@@H]21 | 1.43% [at 42.5 µM] (inactive) | – |
| CN1CC(=O)NC1=N | 2.36% [at 42.5 µM] (inactive) | – |
| CC(C)=CCCC(C)CC(=O)O (stereo not given) | 1.2% (inactive) | – |
| Cc1ccc(=O)n(-c2ccccc2)c1 | 11.7% [at 42.5 µM] (inactive) | – |
| CC(C[N+](C)(C)C)OC(N)=O (stereo not given) | 3.08% [at 42.5 µM] (inactive) | – |
| CC[N+](C)(C)c1cccc(O)c1 | 10.1% [at 42.5 µM] (inactive) | – |
| NC(CSCC(=O)O)C(=O)O (stereo not given) | 9.12% [at 42.5 µM] (inactive) | – |
| CCCCOCCOCCOCCCC | -2.16% (inactive) | – |
| O=C1CCCCCCCCCCCN1 | – | inactive |
| COC(=O)c1cc(C(=O)OC)cc(S(=O)(=O)O)c1 | 9.87% (inactive) | – |
| O=C(O)c1ccccc1OP(=O)(O)O | 20.9% [at 42.5 µM] (inactive) | – |
| COc1ccc(CCN(C)CCCC(C#N)(c2cc(OC)c(OC)c(OC)c2)C(C)C)cc1OC (stereo not given) | -2.56% [at 42.5 µM] (inactive) | – |
| CC(C)CNCC(C)C | 13.4% (inactive) | – |
| CC(C)NCC(O)c1ccc(NS(C)(=O)=O)cc1 (stereo not given) | 2.52% (inactive) | – |
| CCO[Si](CCC1CCC2OC2C1)(OCC)OCC (stereo not given) | 2.35% (inactive) | – |
| CC(C)NC(=O)NC(C)C | 20.6% (inactive) | – |
| CC1=CC(C)C(C=O)CC1 (stereo not given) | -3.18% (inactive) | – |

| SMILES | activity, negative = inhibition | outcome |
| --- | --- | --- |
| CCN1CCC[C@H]1CNC(=O)c1c(O)c(Cl)cc(Cl)c1OC | 0.155% [at 42.5 µM] (inactive) | – |
| Oc1ccc(C2CNCCc3c2cc(O)c(O)c3Cl)cc1 (stereo not given) | 2.55% [at 42.5 µM] (inactive) | – |
| CCCCCCCCCCCCCCCCC | -0.878% (inactive) | – |
| COC(=O)NN | 1.78% (inactive) | – |
| O=S(O)CO | -10.2% (inactive) | – |
| ClC(Cl)(Br)Br | 2.02% (inactive) | – |
| Nc1ccccc1S(=O)(=O)O | -1.22% (inactive) | – |
| COCCCOCCCOC | 23.5% (inactive) | – |
| CC/C=C\CCOC(C)=O | 11.6% (inactive) | – |
| COC(=O)c1c(Cl)c(Cl)c(C(=O)OC)c(Cl)c1Cl | – | inactive |
| CCS(=O)(=O)c1ccc(OC)c(C(=O)OC)c1 | -4% [at 42.5 µM] (inactive) | – |
| O=C(O)COc1nn(Cc2ccccc2)c2ccccc12 | -4.11% [at 42.5 µM] (inactive) | – |
| C=C[Si](OC(=C)C)(OC(=C)C)OC(=C)C | -4.16% (inactive) | – |
| CCC(C)S (stereo not given) | 9.7% [at 3.27 µM] (inactive) | – |
| Cc1ccc(Cl)cc1Cl | 3.48% (inactive) | – |
| CCOC(=O)Nc1ccc(NCc2ccc(F)cc2)nc1N | -2.03% [at 42.5 µM] (inactive) | – |
| Cc1cccn2c(=O)c(-c3nnn[nH]3)cnc12 | 3.16% [at 19 µM] (inactive) | – |
| O=C(O)Cc1ccc(CCNS(=O)(=O)c2ccc(Cl)cc2)cc1 | 7.21% [at 42.5 µM] (inactive) | – |
| O=C(O)CCCl | 24% (inactive) | – |
| O=C1NC(=O)[C@@]2(CCOc3ccc(F)cc32)N1 | 22.1% [at 42.5 µM] (inactive) | – |
